In PubChem BioAssay (Tox21) one finds Potency and max activation data, which are given here for seven compounds.

Assay [1] in a line: Caspase-3/7 induction in HepG2 cells by small molecules, qHTS assay (AID 1346978). Note: % is set by controls: 0 for no effect and ±100 for the full control effect; nearly all actives have a fitted effect of over 15% in size. The gist of the method: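 Wild-type HepG2 cells (2,000/well) were settled 5 h at 37 C, 5% CO2, then exposed to compounds in DMSO for 17 h. Caspase-3/7 activity was read by luminescence 30 min after adding Caspase-Glo 3/7 reagent at room temperature.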
Background: qHTS replaces the single test concentration by a dilution series.

Assay [2] can be described thus: Caspase-3/7 induction in CHO-K1 cells by small molecules, qHTS assay (AID 1346980). Note: % is set by controls: 0 for no effect and ±100 for the full control effect; nearly all actives have a fitted effect of over 15% in size. In a few lines: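 Wild-type cells were seeded at 1,500 per well and settled 5 hr at 37 C, 5% CO2, then exposed to DMSO-dissolved compounds for 17 hr. Caspase-Glo 3/7 reagent was added, and luminescence was read after 30min at room temperature.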
The nature of assay [3]: Caspase-3/7 induction in HepG2 cells by small molecules, qHTS cell viability counter screen (AID 1346981). Note: series mostly up to about 92 µM; % is set by controls: 0 for no effect and ±100 for the full control effect; nearly all actives have a fitted effect of over 30% in size. In a few lines: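 In this quantitative HTS counter screen, compounds delivered in DMSO were left on unmodified HepG2 cells for 16 hr at 37 C. Viability was then determined fluorometrically with CellTiter-Fluor, in parallel with caspase-3/7 induction in the same wells.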

Assay [4] has as its target Nuclear receptor subfamily 1 group I member 2 (Homo sapiens) (UniProt O75469). Nature of the assay: Human pregnane X receptor (PXR) small molecule agonists, qHTS assay (AID 1346982). For activation: % is set by controls: 0 for no effect and ±100 for the full control effect. Note: nearly all actives have a fitted effect of over 35% in size. Note: potency is the fitted concentration of half-maximal effect. In a few lines:
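Reporter HepG2 cells expressing PXR-Luc are cultured in charcoal-stripped FBS (5%), treated with compounds for 24 hr at 37 C, and assayed by ONE-Glo luminescence after 30 min at room temperature.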

Assay [5] has as its target Acetylcholinesterase (Homo sapiens) (UniProt P22303). The experiment in a line: Acetylcholinesterase (AChE) small molecule antagonists: enzyme-based qHTS assay (AID 1347397; calls by dose curve; note: % is set by controls: 0 for no effect and ±100 for the full control effect; nearly all actives have a fitted effect of over 55% in size). The conditions noted are these: Potency: AChE enzyme activity inhibition. In a few lines: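 Tox21 library chemicals are tested in qHTS format against recombinant human AChE. The enzyme, dispensed at 50 mU/mL, sits with compound for 30 min at room temperature. A DTNB–acetylthiocholine cocktail follows, and colour is read after 10 min.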

The target is the same in assay [6]. The experiment in a line: Acetylcholinesterase (AChE) small molecule antagonists: fluorescence cell-based qHTS assay (AID 1347398; calls by dose curve; note: nearly all actives have a fitted effect of over 50% in size; note: potency is the fitted concentration of half-maximal effect). As to conditions: Potency: AChE activity. In a few lines: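 Cellular AChE inhibition: SH-SY5Y cells treated with test chemical for 30 min at 37 C, then acetylthiocholine hydrolysis followed over 40 min at room temperature via thiocholine-reactive Thiolite Green fluorescence (490/520 nm).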

The target is the same in assay [7]. The experiment in a line: Acetylcholinesterase (AChE) small molecule antagonists: enzyme-based qHTS assay with human liver microsomes (AID 1347399; calls by dose curve; note: % is set by controls: 0 for no effect and ±100 for the full control effect; nearly all actives have a fitted effect of over 60% in size). The conditions noted are these: Potency: qHTS inhibition. The gist of the method: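 Recombinant human AChE (50 mU/mL in the enzyme mix) and human liver microsomes (0.25 mg/mL final) were preincubated with compound and NADPH (0.25 mg/mL final) for 30 min at 37 C. Acetylthiocholine/DTNB was then added; thiocholine was read colorimetrically after 10 min at room temperature.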

Assay [8] concerns the target Cytochrome P450 2C19 (Homo sapiens) (UniProt P33261). Nature of the assay: Cytochrome P450 Family 2 Subfamily C Member 19 (CYP2C19) small molecule antagonists: luciferase reporter qHTS assay (AID 1671197). Note: nearly all actives have a fitted effect of over 65% in size. Note: potency is the fitted concentration of half-maximal effect. In a few lines: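 Quantitative high-throughput screen of the Tox21 library using CYP2C19 with proluciferin substrate. Reaction: NADPH regeneration, 37C, 1 h, after 10 min compound preincubation at room temperature. Readout: luminescence.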

Assay [9] has as its target Cytochrome P450 2C9 (Homo sapiens) (UniProt P11712). Nature of the assay: Cytochrome P450 Family 2 Subfamily C Member 9 (CYP2C9) small molecule antagonists: luciferase reporter qHTS assay (AID 1671198). Note: nearly all actives have a fitted effect of over 50% in size. Note: potency is the fitted concentration of half-maximal effect. In a few lines:
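CYP2C9 activity was measured with a P450-Glo proluciferin substrate. Enzyme–substrate mix was held with compound for 10 min at room temperature, then NADPH regeneration solution was added for 1 h at 37C. Luciferin product was read as luminescence.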
(In general: Reporter assays use an easily measured gene product as a stand-in for the process of interest.)

Assay [10] addresses Cytochrome P450 1A2 (Homo sapiens) (UniProt P05177). The experiment in a line: Cytochrome P450 Family 1 Subfamily A Member 2 (CYP1A2) small molecule antagonists: luciferase reporter qHTS assay (AID 1671199). Note: nearly all actives have a fitted effect of over 50% in size. Note: potency is the fitted concentration of half-maximal effect. The gist of the method:
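Steps: enzyme-substrate mix dispensed; test compounds and furafylline control pinned in; 10 min room temperature; NADPH regeneration solution added, 1 h; reaction stopped with luciferin detection reagent; luminescence read after 20 min.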

Assay [11] addresses Cytochrome P450 3A4 (Homo sapiens) (UniProt P08684). Nature of the assay: Cytochrome P450 Family 3 Subfamily A Member 4 (CYP3A4) small molecule antagonists: luciferase reporter qHTS assay (AID 1671201). Note: nearly all actives have a fitted effect of over 50% in size. Note: potency is the fitted concentration of half-maximal effect. In a few lines:
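Room-temperature assay throughout: 10 min compound–enzyme/substrate preincubation, 1 h reaction after NADPH regeneration solution, 20 min detection. Luciferin formed from proluciferin substrate is quantified by luminescence.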

Assay [12] has as its target Acetylcholinesterase (Homo sapiens) (UniProt P22303). Nature of the assay: Acetylcholinesterase (AChE) small molecule antagonists: colormetric cell-based qHTS assay (AID 1347395; calls by dose curve; note: % is set by controls: 0 for no effect and ±100 for the full control effect; nearly all actives have a fitted effect of over 30% in size). The gist of the method: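 In this cell-based qHTS, attached SH-SY5Y cells were treated with test chemicals for 30 min, after which acetylthiocholine hydrolysis was followed by DTNB colour development over 90 min at 37 C.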

Assay [13] deals with Cytochrome P450 2D6 (Homo sapiens) (UniProt P10635). The experiment in a line: Cytochrome P450 Family 2 Subfamily D Member 6 (CYP2D6) small molecule antagonists: luciferase reporter qHTS assay (AID 1671196). Note: nearly all actives have a fitted effect of over 50% in size. Note: potency is the fitted concentration of half-maximal effect. In a few lines: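 Test chemicals meet CYP2D6 plus proluciferin substrate (10 min, RT); NADPH regenerating solution then drives turnover for 1 h. Detection reagent halts the reaction; luminescence measured after 20 min.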

Assay [14] in a line: Caspase-3/7 induction in CHO-K1 cells by small molecules, qHTS cell viability counter screen (AID 1346979). Note: % is set by controls: 0 for no effect and ±100 for the full control effect; nearly all actives have a fitted effect of over 35% in size. In a few lines: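 Multiplexed with Caspase-Glo 3/7 in CHO-K1 cells, this counter screen added CellTiter-Fluor after 16hr of compound exposure and recorded fluorescence 1hr later.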
Assay [15] concerns the target Voltage-gated inwardly rectifying potassium channel KCNH2 (Homo sapiens) (UniProt Q12809). The experiment in a line: Human Ether-a-go-go-Related Gene (hERG) channel small molecule antagonists: fluorescence cell-based qHTS assay (AID 1671200). The gist of the method:
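Cell line hERG-U2OS; dye FluxOR II, 1 h RT dark; Tl+ stimulus; ex 480/em 540 nm, read each second for 2 min.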
Background: hERG is a cardiac potassium channel; its block is linked to QT prolongation.

Assay [16] deals with Nuclear receptor subfamily 1 group I member 2 (Rattus norvegicus) (UniProt Q9R1A7). The experiment in a line: Rat pregnane X receptor (rPXR) activation by small molecules, qHTS assay (AID 1346983). Note: % is set by controls: 0 for no effect and ±100 for the full control effect; nearly all actives have a fitted effect of over 20% in size. The conditions noted are these: rPXR luciferase reporter cells, One-Glo luminescence, 24 h; max activation: active compounds read high. In a few lines:
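Cell-based rPXR luciferase reporter assay, 2,000 cells per well, rested 5hr at 37 C before compound addition in DMSO, then 24 hr at 37 C. One-Glo reagent was added and luminescence read after 30 min at room temperature.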

Assay [17] deals with Nuclear receptor subfamily 1 group I member 2 (Homo sapiens) (UniProt O75469). The experiment in a line: CYP3A4 induction through human pregnane X receptor (PXR) by small molecules, qHTS assay (AID 1346984). Note: potency is the fitted concentration of half-maximal effect; nearly all actives have a fitted effect of over 40% in size. The gist of the method:
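Induction measured in HepG2-based DPX-2 cells co-expressing human PXR and a CYP3A4 promoter-driven luciferase. After a 24-hour compound exposure, cells received CYP3A4 luciferin substrate at 3uM final for 3 hours, and light output was then recorded.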

Assay [18] shares this target. Nature of the assay: Human pregnane X receptor (PXR) activation by small molecules, qHTS assay (AID 1346985). Note: potency is the fitted concentration of half-maximal effect; nearly all actives have a fitted effect of over 40% in size. The gist of the method: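 DPX-2 cells (HepG2 co-transfected with a PXR response element and a CYP3A4-promoter luciferase construct) were seeded at 2,000 per well, rested 5 hr at 37C, then exposed to DMSO-dissolved compounds for 24 hr. Activation was read as luciferase luminescence.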

A number with no mark means an inactive call. Inconclusive results are not listed. Activity calls are given as the source filed them. Unless noted, calls come from the whole dose curve; as a rule, active = well fitted curve in the direction sought with a large enough effect in the repeat runs; inconclusive = weak or mixed curves; inactive = no such curve, though single readings can be large; an effect the other way counts as inactive or inconclusive.

Acetylcholinesterase (Homo sapiens), sequence (P22303 whole entry, looked up): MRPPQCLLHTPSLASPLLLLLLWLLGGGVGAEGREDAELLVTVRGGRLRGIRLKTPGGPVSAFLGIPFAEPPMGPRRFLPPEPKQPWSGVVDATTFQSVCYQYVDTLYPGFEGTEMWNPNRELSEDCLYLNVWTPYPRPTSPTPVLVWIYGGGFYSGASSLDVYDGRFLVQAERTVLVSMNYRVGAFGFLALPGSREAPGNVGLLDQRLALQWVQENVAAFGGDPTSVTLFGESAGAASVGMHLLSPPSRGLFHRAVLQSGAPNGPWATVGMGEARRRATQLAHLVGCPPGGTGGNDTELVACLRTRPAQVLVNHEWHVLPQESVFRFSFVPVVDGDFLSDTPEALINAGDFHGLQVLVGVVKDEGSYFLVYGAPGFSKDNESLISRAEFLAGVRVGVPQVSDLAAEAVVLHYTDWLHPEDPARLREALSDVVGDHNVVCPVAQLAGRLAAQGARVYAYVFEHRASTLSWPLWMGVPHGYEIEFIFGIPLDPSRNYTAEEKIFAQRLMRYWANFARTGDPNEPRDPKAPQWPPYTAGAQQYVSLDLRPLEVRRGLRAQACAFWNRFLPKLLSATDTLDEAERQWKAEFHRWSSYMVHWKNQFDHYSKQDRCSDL
Cytochrome P450 1A2 (Homo sapiens), sequence (P05177 whole entry, looked up): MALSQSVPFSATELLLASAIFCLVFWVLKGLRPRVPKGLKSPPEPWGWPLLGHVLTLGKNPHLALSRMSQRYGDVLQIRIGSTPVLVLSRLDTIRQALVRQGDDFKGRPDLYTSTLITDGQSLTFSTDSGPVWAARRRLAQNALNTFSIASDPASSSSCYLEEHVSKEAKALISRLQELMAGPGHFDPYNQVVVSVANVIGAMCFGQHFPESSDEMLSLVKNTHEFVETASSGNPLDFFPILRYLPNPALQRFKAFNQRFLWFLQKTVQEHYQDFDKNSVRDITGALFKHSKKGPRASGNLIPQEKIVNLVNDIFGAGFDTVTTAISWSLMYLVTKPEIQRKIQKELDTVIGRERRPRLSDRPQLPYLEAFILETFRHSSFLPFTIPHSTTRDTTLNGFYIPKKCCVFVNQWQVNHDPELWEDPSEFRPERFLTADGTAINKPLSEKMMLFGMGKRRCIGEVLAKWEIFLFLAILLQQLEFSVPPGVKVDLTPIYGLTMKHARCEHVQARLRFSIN
Cytochrome P450 3A4 (Homo sapiens), sequence (P08684 whole entry, looked up): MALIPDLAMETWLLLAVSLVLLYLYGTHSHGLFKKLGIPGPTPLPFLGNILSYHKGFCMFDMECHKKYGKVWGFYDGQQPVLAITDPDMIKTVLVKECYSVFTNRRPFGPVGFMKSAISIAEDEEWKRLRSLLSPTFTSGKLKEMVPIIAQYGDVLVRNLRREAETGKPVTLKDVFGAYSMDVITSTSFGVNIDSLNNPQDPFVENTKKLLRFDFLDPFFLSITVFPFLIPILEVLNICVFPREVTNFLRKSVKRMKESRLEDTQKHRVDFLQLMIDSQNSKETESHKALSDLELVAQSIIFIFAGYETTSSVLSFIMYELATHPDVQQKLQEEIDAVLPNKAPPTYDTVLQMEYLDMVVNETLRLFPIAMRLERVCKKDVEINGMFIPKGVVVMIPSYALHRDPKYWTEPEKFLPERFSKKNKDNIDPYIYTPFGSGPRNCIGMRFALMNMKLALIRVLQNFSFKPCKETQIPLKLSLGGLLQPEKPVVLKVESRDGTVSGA
Cytochrome P450 2C19 (Homo sapiens), sequence (P33261 whole entry, looked up): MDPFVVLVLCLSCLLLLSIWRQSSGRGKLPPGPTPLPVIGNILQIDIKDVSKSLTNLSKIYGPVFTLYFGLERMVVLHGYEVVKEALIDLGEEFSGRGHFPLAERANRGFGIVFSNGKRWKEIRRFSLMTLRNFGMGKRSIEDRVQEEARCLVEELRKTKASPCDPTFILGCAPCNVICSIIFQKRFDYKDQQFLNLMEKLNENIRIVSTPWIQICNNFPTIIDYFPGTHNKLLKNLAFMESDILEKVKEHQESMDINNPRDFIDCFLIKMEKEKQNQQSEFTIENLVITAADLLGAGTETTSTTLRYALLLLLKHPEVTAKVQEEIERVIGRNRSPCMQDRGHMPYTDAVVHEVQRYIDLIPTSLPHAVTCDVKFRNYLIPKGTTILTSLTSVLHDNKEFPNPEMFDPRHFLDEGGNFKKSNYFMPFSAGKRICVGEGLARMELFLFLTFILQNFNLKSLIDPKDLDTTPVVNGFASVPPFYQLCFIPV
Cytochrome P450 2C9 (Homo sapiens), sequence (P11712 whole entry, looked up): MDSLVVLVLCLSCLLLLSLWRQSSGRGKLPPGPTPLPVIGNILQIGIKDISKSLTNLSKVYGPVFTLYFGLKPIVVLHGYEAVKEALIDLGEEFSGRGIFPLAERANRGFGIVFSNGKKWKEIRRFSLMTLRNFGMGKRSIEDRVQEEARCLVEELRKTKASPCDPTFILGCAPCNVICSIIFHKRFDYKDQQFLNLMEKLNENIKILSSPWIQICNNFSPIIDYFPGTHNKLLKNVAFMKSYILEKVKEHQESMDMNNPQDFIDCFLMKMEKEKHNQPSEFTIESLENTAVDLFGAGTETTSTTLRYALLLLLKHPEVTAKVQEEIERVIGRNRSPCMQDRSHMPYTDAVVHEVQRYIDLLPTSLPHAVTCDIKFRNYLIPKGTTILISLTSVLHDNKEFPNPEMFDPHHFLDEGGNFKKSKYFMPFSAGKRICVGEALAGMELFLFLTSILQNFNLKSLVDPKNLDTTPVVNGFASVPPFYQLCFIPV
Voltage-gated inwardly rectifying potassium channel KCNH2 (Homo sapiens), sequence (Q12809 whole entry, looked up): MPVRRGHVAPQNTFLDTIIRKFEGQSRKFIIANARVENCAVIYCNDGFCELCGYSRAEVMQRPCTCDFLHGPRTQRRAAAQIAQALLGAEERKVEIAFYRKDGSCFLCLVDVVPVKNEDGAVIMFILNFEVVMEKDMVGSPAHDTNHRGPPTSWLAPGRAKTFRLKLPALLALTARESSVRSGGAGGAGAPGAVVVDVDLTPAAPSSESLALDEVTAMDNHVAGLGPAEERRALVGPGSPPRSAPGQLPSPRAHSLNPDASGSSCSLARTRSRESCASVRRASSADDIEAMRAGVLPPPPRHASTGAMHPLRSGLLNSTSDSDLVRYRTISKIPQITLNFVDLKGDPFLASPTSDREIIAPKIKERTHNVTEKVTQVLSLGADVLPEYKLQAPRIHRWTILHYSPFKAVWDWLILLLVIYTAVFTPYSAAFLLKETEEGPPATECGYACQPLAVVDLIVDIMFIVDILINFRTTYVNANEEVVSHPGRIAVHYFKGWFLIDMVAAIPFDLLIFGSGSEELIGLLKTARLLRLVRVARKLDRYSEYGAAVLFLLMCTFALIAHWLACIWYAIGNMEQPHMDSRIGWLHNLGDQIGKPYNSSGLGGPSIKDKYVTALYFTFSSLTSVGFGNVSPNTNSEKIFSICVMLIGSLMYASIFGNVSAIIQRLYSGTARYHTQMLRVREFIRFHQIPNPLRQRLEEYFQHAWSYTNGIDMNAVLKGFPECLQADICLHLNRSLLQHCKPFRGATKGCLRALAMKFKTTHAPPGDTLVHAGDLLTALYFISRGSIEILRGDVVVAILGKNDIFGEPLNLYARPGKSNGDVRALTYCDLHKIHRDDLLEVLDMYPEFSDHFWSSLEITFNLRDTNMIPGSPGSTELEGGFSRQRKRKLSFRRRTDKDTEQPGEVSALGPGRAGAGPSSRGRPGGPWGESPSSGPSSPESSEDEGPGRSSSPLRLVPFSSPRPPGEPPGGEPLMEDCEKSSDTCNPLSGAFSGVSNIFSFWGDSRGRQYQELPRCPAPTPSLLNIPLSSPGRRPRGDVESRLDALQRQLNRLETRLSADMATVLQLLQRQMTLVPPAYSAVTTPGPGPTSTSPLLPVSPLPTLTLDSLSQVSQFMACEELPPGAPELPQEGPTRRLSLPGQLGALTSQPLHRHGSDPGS
Cytochrome P450 2D6 (Homo sapiens), sequence (P10635 whole entry, looked up): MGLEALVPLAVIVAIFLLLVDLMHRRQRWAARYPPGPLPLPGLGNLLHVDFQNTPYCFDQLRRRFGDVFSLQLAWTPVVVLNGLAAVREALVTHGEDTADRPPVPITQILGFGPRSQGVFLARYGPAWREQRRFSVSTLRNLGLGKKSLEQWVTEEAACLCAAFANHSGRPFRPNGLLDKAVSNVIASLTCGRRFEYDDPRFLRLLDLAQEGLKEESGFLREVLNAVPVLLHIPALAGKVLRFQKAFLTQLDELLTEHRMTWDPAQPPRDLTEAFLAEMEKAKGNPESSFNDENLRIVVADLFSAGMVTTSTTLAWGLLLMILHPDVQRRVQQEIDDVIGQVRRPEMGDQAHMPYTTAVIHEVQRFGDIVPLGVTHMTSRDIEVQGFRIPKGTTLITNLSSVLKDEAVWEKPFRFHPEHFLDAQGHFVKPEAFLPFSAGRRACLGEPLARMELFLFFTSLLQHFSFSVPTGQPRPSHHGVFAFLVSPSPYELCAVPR
Nuclear receptor subfamily 1 group I member 2 (Homo sapiens), sequence (O75469 whole entry, looked up): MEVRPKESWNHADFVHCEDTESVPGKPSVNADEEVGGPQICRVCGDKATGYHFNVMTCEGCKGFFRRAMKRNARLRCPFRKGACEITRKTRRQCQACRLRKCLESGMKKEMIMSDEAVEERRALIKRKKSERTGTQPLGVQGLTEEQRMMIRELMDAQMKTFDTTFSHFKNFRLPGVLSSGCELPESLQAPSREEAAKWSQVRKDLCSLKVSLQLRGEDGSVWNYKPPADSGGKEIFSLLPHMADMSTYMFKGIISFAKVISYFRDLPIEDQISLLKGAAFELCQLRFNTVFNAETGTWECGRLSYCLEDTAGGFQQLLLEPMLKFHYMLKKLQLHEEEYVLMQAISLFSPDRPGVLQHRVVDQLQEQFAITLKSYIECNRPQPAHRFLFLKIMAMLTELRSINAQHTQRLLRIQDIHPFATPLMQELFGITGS

Turning to `CCC(C)Nc1c([N+](=O)[O-])cc(C(C)(C)C)cc1[N+](=O)[O-]` (configuration not stated), the Potency entry in [1], in assay [2], in assay [3], in assay [5], in [6] and in assay [7] was “inactive” each time. The Potency entry in [11] is “inactive”. For the same compound, the Potency in [4] was 24.3 µM (active); in assay [8], 25.2 µM (active); in assay [9], 35.6 µM (active); in assay [10] it was 31.7 µM (active).

`C[C@H]1[C@H](c2ccc(Cl)cc2)SC(=O)N1C(=O)NC1CCCCC1`: the Potency result in assay [1], in [2], in assay [3], in assay [12], in assay [5] and in assay [6] was “inactive” each time. For the same compound, the Potency entry in assay [7] and in assay [13] was “inactive” in each case. The Potency in assay [4] was 6.86 µM (active); in assay [8] it was 5.03 µM (active); in [9], 10 µM (active); in [10], 35.6 µM (active); in assay [11] it was 7.96 µM (active).

On to `CCN(CC)C(=O)N[C@@H]1C=C2c3cccc4[nH]cc(c34)C[C@@H]2N(C)C1`, for which the Potency result in assay [1], in [14], in assay [2], in assay [5] and in assay [7] was “inactive” each time.

With `S=C=NCCc1ccccc1`, the Potency result in assay [1], in assay [2], in assay [3], in assay [12], in assay [5] and in assay [6] was “inactive” each time. In assay [7], the Potency result was “inactive”. Moreover, the Potency in assay [4] is 54.6 µM (active); in [13], 11.3 µM (active); in assay [8], 20.1 µM (active); in assay [9], 17.9 µM (active); in assay [10], 10.1 µM (active); in assay [15], 15.5 µM (active).

Take `CN1CCc2cc(Cl)c(O)cc2[C@H]2c3ccccc3CC[C@@H]21`: the Potency result in assay [1], in assay [2], in [4], in assay [7], in [8] and in [9] was “inactive” each time. In addition, the Potency result in assay [10] and in assay [11] was “inactive” throughout. Also, the max activation in assay [16] is 0.833%. The Potency in assay [17] is 2.24 µM (active); in assay [18] it was 2.24 µM (active); in assay [6] it was 21.9 µM (active); in assay [13], 0.0078 µM (active); in assay [15], 9.52 µM (active).

On to `CC1=C2C[C@H]3[C@@H](CC=C4C[C@@H](O)CC[C@@]43C)[C@@H]2CC[C@]12O[C@@H]1C[C@H](C)CN[C@H]1[C@H]2C`, for which the Potency entry in [1], in assay [2], in assay [4], in [12], in assay [5] and in assay [6] was “inactive” in each case. In addition, the Potency entry in assay [7], in assay [13], in assay [8], in [9], in [10] and in assay [11] was “inactive” throughout.

Regarding `Oc1ccc2[nH]cc(CCCCN3CC=C(c4ccccc4)CC3)c2c1`, the Potency result in [1] and in assay [2] was “inactive” throughout. In addition, in assay [16], the max activation is 4.09%. For the same compound, the Potency in assay [15] was 2.68 µM (active).
